An excerpt weighted towards active compounds, which were near 27% of everything screened.
CYP2C9 inhib – inhibitors of human CYP2C9; AID 777; CYP2C9 Supersomes, luciferin-H conversion, luminescence; 20% of 96,000 active; P11712; inhibition, % at 5 µM;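 active = blocking of liver enzyme CYP2C9 beyond about 50% at 5 µM, limit read from the data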
CYP2C19 act – increases human CYP2C19 enzyme activity | P33261 | recombinant CYP2C19, luciferin-H EGE luminescence; active compounds read high; 0 = fully inhibited enzyme, 1 = untreated enzyme | activation factor at 5 µM | 96,000 tested, under 10 active | AID 1025;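 active = activation factor of at least 2 at 5 µM in the primary screen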;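 note: 0 = wells with 2.5 mM tranylcypromine and 1 = vehicle-only wells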
Target sequence (P33261 whole entry, looked up): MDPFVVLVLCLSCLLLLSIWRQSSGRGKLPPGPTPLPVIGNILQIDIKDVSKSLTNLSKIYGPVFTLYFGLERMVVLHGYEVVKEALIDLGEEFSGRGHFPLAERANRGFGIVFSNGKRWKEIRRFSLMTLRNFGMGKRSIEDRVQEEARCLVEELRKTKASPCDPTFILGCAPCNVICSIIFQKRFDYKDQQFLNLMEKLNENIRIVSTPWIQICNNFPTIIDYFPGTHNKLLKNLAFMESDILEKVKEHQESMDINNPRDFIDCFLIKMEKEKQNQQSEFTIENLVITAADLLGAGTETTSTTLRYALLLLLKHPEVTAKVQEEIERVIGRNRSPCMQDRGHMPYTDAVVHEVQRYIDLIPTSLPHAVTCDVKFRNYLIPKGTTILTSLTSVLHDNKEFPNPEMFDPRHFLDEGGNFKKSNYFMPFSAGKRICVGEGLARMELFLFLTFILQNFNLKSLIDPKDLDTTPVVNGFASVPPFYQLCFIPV
CYP2C9 activ – activators of human CYP2C9; P11712; activation factor at 5 µM; recombinant CYP2C9, luciferin-H conversion, luminescence; active compounds read high; factor 1 = untreated enzyme, 0 = blocked; 1.4% of 96,000 active;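 active = activation factor of 2 or more for CYP2C9 at a 5 µM dose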;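 note: 0 = sulfaphenazole-blocked wells and 1 = vehicle-only wells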
sEH inh – inhibitors of human soluble epoxide hydrolase | recombinant human sEH enzymatic activity assay | inhibition, % at 2 µM | 0.34% of 91,000 active; in the data active = inhibition above about 80%
sEH activator – activators of human soluble epoxide hydrolase; P34913; purified human sEH enzymatic activity, activator screen; activation, % at 2 µM; 0.04% of 91,000 active; in the data active = activation above about 37%
CYP2C19 inh – inhibitors of human CYP2C19; P33261; CYP2C19 Supersomes, luciferin-H EGE luminescence, 30 min; inhibition, % at 5 µM; 21% of 96,000 active; AID 778;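 active = CYP2C19 inhibition above a set limit at 5 µM in the primary screen, cut at about 50% in these data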;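 note: plate controls were negative control wells for no effect and 2.5 mM tranylcypromine positive control for full effect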
Numbers without * were called inactive.

How did COc1cccc(C2=NOC(C(=O)N3CCc4ccccc4C3)C2)c1 (stereo unspecified) do in these assays?
sEH inh: -8; sEH activator: 8

How did COC(=O)c1ccccc1NC(=O)c1ccc(COc2ccc(C)c(C)c2)o1 do in these assays?
CYP2C9 inhib: -4; CYP2C19 act: 0.5; CYP2C9 activ: 1; sEH inh: -6; sEH activator: 8; CYP2C19 inh: 52*

How did C=C(C)COc1ccc2oc(C)c(C(=O)OCCOC)c2c1 do in these assays?
CYP2C9 inhib: 60*; CYP2C19 act: 0.2; CYP2C9 activ: 0.4; sEH inh: 4; sEH activator: -6; CYP2C19 inh: 84*

How did Cc1nccn1Cc1cccc2ccccc12 do in these assays?
CYP2C9 inhib: 27; CYP2C19 act: 0.5; CYP2C9 activ: 0.7; sEH inh: -3; sEH activator: -1; CYP2C19 inh: 51*

What do the screens show for `Cc1cc2ncn(/N=C/c3ccc([N+](=O)[O-])o3)c2cc1C`?
CYP2C9 inhib: 34; CYP2C19 act: 0.9; CYP2C9 activ: 0.7; sEH inh: -10; sEH activator: 7; CYP2C19 inh: 12

How did O=S1(=O)N=C(Oc2cccc3ccccc23)c2ccccc21 do in these assays?
sEH inh: 3; sEH activator: -2

What do the screens show for `COC(=O)CN(c1ccccc1)S(=O)(=O)c1ccc(F)cc1`?
sEH inh: 1; sEH activator: 0

Results for Cc1ccc(C(=O)CCNc2cccc(Br)c2)o1 ?
CYP2C9 inhib: 16; CYP2C19 act: 0.4; CYP2C9 activ: 0.8; sEH inh: 10; sEH activator: -8; CYP2C19 inh: 62*

Results for N#Cc1nc(COc2ccc(F)cc2)oc1N1CCCC1 ?
CYP2C9 inhib: 28; CYP2C19 act: 0; CYP2C9 activ: 0.7; sEH inh: -2; sEH activator: 3; CYP2C19 inh: 96*

What do the screens show for `Cc1cc(N2CCN(c3ccccc3)CC2)nc(-c2ccccc2)n1`?
CYP2C9 inhib: 49; CYP2C19 act: 0.1; CYP2C9 activ: 0.5; sEH inh: -17; sEH activator: 16; CYP2C19 inh: 86*

Results for COC(=O)c1ccccc1NC(=O)CN1CCOCC1 ?
CYP2C9 inhib: 7; CYP2C19 act: 0.9; CYP2C9 activ: 0.9; sEH inh: 1; sEH activator: 1; CYP2C19 inh: 14

What do the screens show for `COc1ccc(C(=O)Cn2c(NCCO)nc3ccccc32)cc1OC`?
sEH inh: -2; sEH activator: 1

Results for O=C1CC(Cc2ccc(Cl)cc2)C(=O)N1c1ccccn1 (stereo unspecified) ?
CYP2C9 inhib: -1; CYP2C19 act: 0.6; CYP2C9 activ: 1; sEH inh: 2; sEH activator: 0; CYP2C19 inh: 44

How did Cc1cccc2c1NC(=O)C2(c1ccc(O)cc1)c1ccc(O)cc1 do in these assays?
CYP2C9 inhib: 79*; CYP2C19 act: 0.4; CYP2C9 activ: 0.2; sEH inh: 8; sEH activator: -10; CYP2C19 inh: 60*

How did Cc1ccc(NC(=O)CN2CCC(C(=O)c3ccc4c(c3)OCCO4)CC2)cc1 do in these assays?
CYP2C9 inhib: 49; CYP2C19 act: 0.2; CYP2C9 activ: 0.5; sEH inh: 19; sEH activator: -18; CYP2C19 inh: 85*

How did COc1cc(C2N(c3ccc(F)cc3)C(=O)C3CCCN32)cc(OC)c1OC (stereo unspecified) do in these assays?
CYP2C9 inhib: 11; CYP2C19 act: 0.8; CYP2C9 activ: 0.9; sEH inh: 6; sEH activator: -7; CYP2C19 inh: 18

How did O=C(Nn1c(Cc2cccs2)nc2ccccc2c1=O)c1cccs1 do in these assays?
CYP2C9 inhib: 80*; CYP2C19 act: 0.2; CYP2C9 activ: 0.2; CYP2C19 inh: 84*

Results for Cc1ccc(S(=O)(=O)N2CCN(C)CC2)c(C)c1 ?
CYP2C9 inhib: -48; CYP2C19 act: 0.6; CYP2C9 activ: 1.5; sEH inh: 0; sEH activator: 1; CYP2C19 inh: 36

How did CCC(C)(C)NC(=O)CN(CC1CCCO1)C(=O)CCC(=O)Nc1nccs1 (stereo unspecified) do in these assays?
CYP2C9 inhib: -12; CYP2C19 act: 1.1; CYP2C9 activ: 1.1; sEH inh: -9; sEH activator: 9; CYP2C19 inh: -9

How did O=C(O)C1CCCCC1C(=O)Nc1ccc(F)cc1F (stereo unspecified) do in these assays?
CYP2C9 inhib: -1; CYP2C19 act: 1; CYP2C9 activ: 1; sEH inh: 5; sEH activator: -6; CYP2C19 inh: -4

What do the screens show for `C=CCn1c(NCc2ccc(N(C)C)cc2)nc2ccccc21`?
CYP2C9 inhib: 15; CYP2C19 act: 0; CYP2C9 activ: 0.9; sEH inh: -8; sEH activator: 8; CYP2C19 inh: 96*

What do the screens show for `COc1ccc(NC(=O)C2=C(C)C(=O)OC23CCC(C)CC3)cc1Cl` (stereo unspecified)?
CYP2C9 inhib: 22; CYP2C19 act: 0.7; CYP2C9 activ: 0.8; sEH inh: -8; sEH activator: 5; CYP2C19 inh: 32

Results for COC(=O)c1cccc(NC(=O)c2cccc(OC)c2)c1 ?
CYP2C9 inhib: 23; CYP2C19 act: 0.5; CYP2C9 activ: 0.8; sEH inh: -15; sEH activator: 11; CYP2C19 inh: 50

Results for Cc1ccccc1-n1nc2c(c1NC(=O)c1ccc(S(=O)(=O)N(C)C)cc1)CSC2 ?
CYP2C9 inhib: 4; CYP2C19 act: 1.1; CYP2C9 activ: 1; sEH inh: -9; sEH activator: 7; CYP2C19 inh: -13

Results for O=C(c1sc2ccccc2c1Cl)N(Cc1ccco1)C1CCS(=O)(=O)C1 (stereo unspecified) ?
CYP2C9 inhib: 70*; CYP2C19 act: 0.3; CYP2C9 activ: 0.3; sEH inh: 4; sEH activator: -6; CYP2C19 inh: 71*

Results for CCOC(=O)N1CCC(N2Cc3cccc(C(=O)Nc4ccc(CC)cc4)c3C2=O)CC1 ?
CYP2C9 inhib: 100*; CYP2C19 act: 0.1; CYP2C9 activ: 0; sEH inh: 4; sEH activator: -5; CYP2C19 inh: 94*

Results for O=C(Nc1ccc(Cc2ccncc2)cc1)c1ccc(Cl)c([N+](=O)[O-])c1 ?
CYP2C9 inhib: 76*; CYP2C19 act: 0.2; CYP2C9 activ: 0.2; sEH inh: 63; sEH activator: -64; CYP2C19 inh: 77*

What do the screens show for `O=[N+]([O-])c1ccc(Sc2ccccc2Cl)nc1`?
CYP2C9 inhib: 1; CYP2C19 act: 0.4; CYP2C9 activ: 1; sEH inh: -2; sEH activator: 4; CYP2C19 inh: 62*

How did O=C(c1ccc(C(=O)N2CCCc3ccccc32)s1)N1CCCc2ccccc21 do in these assays?
CYP2C9 inhib: 34; CYP2C19 act: 0.5; CYP2C9 activ: 0.7; sEH inh: 6; sEH activator: -3; CYP2C19 inh: 50*

How did O=C(O)CSCC(=O)Nc1ccc(S(=O)(=O)N2CCCCC2)cc1 do in these assays?
CYP2C9 inhib: 16; CYP2C19 act: 1; CYP2C9 activ: 0.8; CYP2C19 inh: 2

Source: PubChem (several laboratories)
